Results reported in PubChem BioAssay (NCI).
Compounds without any hit were thinned out: in the full panel of roughly 79,000, 15% have a hit. A number with no mark means an inactive call. Active and inactive are the calls of the source. No stated cut-off is given here; in the data, active means growth inhibition above about 70%; inactive means the rest.

How the values were obtained:
[1] = NCI Yeast Anticancer Drug Screen. Data for the rad52 strain (AID 147);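 further: 0% = growth of vehicle-treated control cultures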; settings: S. cerevisiae rad52 mutant growth inhibition, active compounds read high
Summary of the method: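 Measured: yeast growth inhibition. System: strain with a defined DNA damage repair alteration. Reference: vehicle-treated control cultures.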

[2] = NCI Yeast Anticancer Drug Screen. Data for the wt1 strain (AID 149);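 further: 0% = growth of vehicle-treated wt1 cultures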; settings: S. cerevisiae wt1 strain (SPY 50644) growth inhibition, active compounds read high
Summary of the method: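 Vehicle-normalised growth inhibition; strain wt1; compound exposure.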

[3] = NCI Yeast Anticancer Drug Screen. Data for the mgt1 strain (AID 153); settings: S. cerevisiae mgt1 mutant growth inhibition, active compounds read high
Summary of the method: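 After exposure of the mgt1 yeast mutant to compound, growth was measured and reported as inhibition compared with vehicle controls.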

[4] = NCI Yeast Anticancer Drug Screen. Data for the rad50 strain (AID 155);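 further: 0% = growth of vehicle-only cultures of the same strain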; settings: S. cerevisiae rad50 strain growth inhibition, active compounds read high
Summary of the method: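 A DNA repair-deficient yeast mutant serves as the test organism; compound-induced growth inhibition is calculated against vehicle-treated cells.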

[5] = NCI Yeast Anticancer Drug Screen. Data for the mec2-1 strain (AID 157); settings: S. cerevisiae mec2-1 strain, active compounds read high
Summary of the method: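 Test agents were screened against the mec2-1 yeast strain, with defined DNA repair or cell cycle alteration. Growth was scored as inhibition against vehicle-only controls.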

[6] = NCI Yeast Anticancer Drug Screen. Data for the sgs1 mgt1 strain (AID 161);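 further: 0% = growth of cultures given vehicle only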; settings: S. cerevisiae sgs1 mgt1 strain, active compounds read high
Summary of the method: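 Test agents were incubated with a DNA-repair-mutant yeast strain. Growth was then read and compared against vehicle-treated controls.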

[7] = NCI Yeast Anticancer Drug Screen. Data for the CLN2oe strain (AID 163);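 further: 0% = growth of vehicle-only control cultures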; settings: S. cerevisiae CLN2oe strain, active compounds read high
Summary of the method: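 Here, growth inhibition in a cell-cycle-altered yeast strain after compound exposure was quantified against vehicle control growth.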

[8] = NCI Yeast Anticancer Drug Screen. Data for the cln2 rad14 strain (AID 165);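 further: 0% = growth equal to vehicle treated cultures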; settings: S. cerevisiae cln2 rad14 strain, active compounds read high
Summary of the method: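 Growth of compound-exposed yeast (cln2 rad14 genotype) measured and expressed as inhibition relative to vehicle.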

[9] = NCI Yeast Anticancer Drug Screen. Data for the bub3 strain (AID 167); settings: S. cerevisiae bub3 mutant strain, active compounds read high
Summary of the method: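 Inhibition values come from growth of compound-treated mutant yeast normalised to vehicle-treated controls.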

[10] = NCI Yeast Anticancer Drug Screen. Data for the wt2 strain (AID 169);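 further: 0% = growth of vehicle-treated yeast cultures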; settings: S. cerevisiae wt2 strain growth inhibition, active compounds read high
Summary of the method: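 Genetically defined yeast strains from a DNA-repair/cell-cycle panel were used. Compound-exposed yeast growth was measured, and the inhibition was calculated relative to vehicle treatment.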

[11] = NCI Yeast Anticancer Drug Screen. Data for the mlh1 strain (AID 171);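 further: 0% = growth of vehicle-treated control cultures of the same strain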; settings: S. cerevisiae mlh1 strain growth inhibition, active compounds read high
Summary of the method: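 Here the genetically defined yeast mutant is grown with each compound, and the extent to which its growth falls below that of vehicle-exposed cells is reported.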

[12] = NCI Yeast Anticancer Drug Screen. Data for the sgs1 strain (AID 173);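 further: 0% = growth of vehicle-only control cultures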; settings: S. cerevisiae sgs1 mutant, active compounds read high
Summary of the method: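 Relative growth inhibition, referenced to vehicle, was determined in a yeast strain with a defined alteration affecting DNA damage repair or cell cycle control after compound exposure.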

[13] = NCI Yeast Anticancer Drug Screen. Data for the mlh1 rad18 strain (AID 175); settings: S. cerevisiae mlh1 rad18 strain growth inhibition, active compounds read high
Summary of the method: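 In this whole-cell yeast screen, a strain with altered DNA damage repair is challenged with compound, and its growth is measured against matched vehicle-treated controls.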

[14] = NCI Yeast Anticancer Drug Screen. Data for the rad18 strain (AID 177); settings: S. cerevisiae rad18 mutant growth inhibition, active compounds read high
Summary of the method: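 Screen uses a yeast strain with a defined lesion in DNA damage repair; compound effect is read as loss of growth compared to untreated vehicle cultures.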

[15] = at 5.0 µM (retest, dose inferred, filed as 0.5)
[16] = at 50.0 µM (retest, dose inferred, filed as 5.0)

`NC(=S)N1N=C2c3ccccc3CC[C@@H]2[C@@H]1c1ccccc1` showed a growth inhibition ([1]; at 1.2 µM) of -34%, a growth inhibition ([1]; at 3.7 µM) of -17% and a growth inhibition ([1]; at 11.0 µM) of -8%. For the same compound, the growth inhibition ([1]; at 33.0 µM) was 7%, the growth inhibition ([1]; at 100.0 µM) was 77% (active) and the growth inhibition ([2]; at 1.2 µM) was 11%. For the same compound, the growth inhibition ([2]; at 3.7 µM) was 2%, the growth inhibition ([2]; at 11.0 µM) was 2% and the growth inhibition ([2]; at 33.0 µM) was 9%. For the same compound, the growth inhibition ([2]; at 100.0 µM) was 67%, the growth inhibition ([3]; at 1.2 µM) was -17% and the growth inhibition ([3]; at 3.7 µM) was -29%. The growth inhibition ([3]; at 11.0 µM) was -19%, the growth inhibition ([3]; at 33.0 µM) was 15% and the growth inhibition ([3]; at 100.0 µM) was 88% (active). For the same compound, the growth inhibition ([4]; at 1.2 µM) was -13%, the growth inhibition ([4]; at 3.7 µM) was -2% and the growth inhibition [4, 15] was 35%. For the same compound, the growth inhibition ([4]; at 11.0 µM) was -1%, the growth inhibition ([4]; at 33.0 µM) was 15% and the growth inhibition [4, 16] was 79% (active). For the same compound, the growth inhibition ([4]; at 50.0 µM) was 75.6% (active), the growth inhibition ([4]; at 100.0 µM) was 86% (active) and the growth inhibition ([5]; at 1.2 µM) was -10%. For the same compound, the growth inhibition ([5]; at 3.7 µM) was -13%, the growth inhibition [5, 15] was -16% and the growth inhibition ([5]; at 11.0 µM) was -3%. The growth inhibition ([5]; at 33.0 µM) was 13%, the growth inhibition [5, 16] was 77% (active) and the growth inhibition ([5]; at 50.0 µM) was 64.4%. For the same compound, the growth inhibition ([5]; at 100.0 µM) was 73% (active), the growth inhibition [6, 15] was 8% and the growth inhibition [6, 16] was 82% (active). For the same compound, the growth inhibition ([6]; at 50.0 µM) was 83% (active), the growth inhibition ([7]; at 1.2 µM) was -28% and the growth inhibition ([7]; at 3.7 µM) was -27%. The growth inhibition ([7]; at 11.0 µM) was -25%, the growth inhibition ([7]; at 33.0 µM) was -10% and the growth inhibition ([7]; at 100.0 µM) was 73% (active). The growth inhibition [8, 15] was -4%, the growth inhibition [8, 16] was 55% and the growth inhibition ([8]; at 50.0 µM) was 67.2%. For the same compound, the growth inhibition ([9]; at 1.2 µM) was -4%, the growth inhibition ([9]; at 3.7 µM) was 11% and the growth inhibition [9, 15] was 27%. For the same compound, the growth inhibition ([9]; at 11.0 µM) was -4%, the growth inhibition ([9]; at 33.0 µM) was 34% and the growth inhibition [9, 16] was 86% (active). For the same compound, the growth inhibition ([9]; at 50.0 µM) was 77.1% (active), the growth inhibition ([9]; at 100.0 µM) was 90% (active) and the growth inhibition ([10]; at 1.2 µM) was -17%. For the same compound, the growth inhibition ([10]; at 3.7 µM) was -5%, the growth inhibition ([10]; at 11.0 µM) was -2% and the growth inhibition ([10]; at 33.0 µM) was 25%. For the same compound, the growth inhibition ([10]; at 100.0 µM) was 86% (active), the growth inhibition ([11]; at 1.2 µM) was -31% and the growth inhibition ([11]; at 3.7 µM) was -25%. For the same compound, the growth inhibition ([11]; at 11.0 µM) was -8%, the growth inhibition ([11]; at 33.0 µM) was 23% and the growth inhibition ([11]; at 100.0 µM) was 88% (active). The growth inhibition ([12]; at 1.2 µM) was 6%, the growth inhibition ([12]; at 3.7 µM) was 13% and the growth inhibition ([12]; at 11.0 µM) was 27%. For the same compound, the growth inhibition ([12]; at 33.0 µM) was 68%, the growth inhibition ([12]; at 100.0 µM) was 89% (active) and the growth inhibition [13, 15] was -15%. For the same compound, the growth inhibition [13, 16] was 81% (active), the growth inhibition ([13]; at 50.0 µM) was 74.5% (active) and the growth inhibition ([14]; at 1.2 µM) was -25%. It also gave a growth inhibition ([14]; at 3.7 µM) of -21%, a growth inhibition ([14]; at 11.0 µM) of -11% and a growth inhibition ([14]; at 33.0 µM) of 14%. It also gave a growth inhibition ([14]; at 100.0 µM) of 66%.
